The values that follow come from PubChem BioAssay AID1259374 (The Scripps Research Institute Molecular Screening Center, 2018).

The campaign covered roughly 650,000 compounds. About 5,900 (0.91%) were called active. What follows is part of a selection rich in actives, with near analogues and random picks from the rest. Unmarked numbers belong to inactive results. Cut-off read from the data, not from the text of the source: active = inhibition above about 50%; inactive = the rest.

The target in this assay is Microphthalmia-associated transcription factor (Homo sapiens) (UniProt O75030). As to the kind of experiment: MITF inhibitors, primary screen, biochemical, AlphaScreen, human (AID 1259374).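 Note: 0% = vehicle wells with protein.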 The following applies: AlphaScreen MITF homodimerization, bead proximity signal; at 2.6 µM; stronger effect = higher value. For orientation: Alpha assays give light when donor and acceptor beads are brought close together.
Microphthalmia-associated transcription factor (Homo sapiens), sequence (O75030 whole entry, looked up): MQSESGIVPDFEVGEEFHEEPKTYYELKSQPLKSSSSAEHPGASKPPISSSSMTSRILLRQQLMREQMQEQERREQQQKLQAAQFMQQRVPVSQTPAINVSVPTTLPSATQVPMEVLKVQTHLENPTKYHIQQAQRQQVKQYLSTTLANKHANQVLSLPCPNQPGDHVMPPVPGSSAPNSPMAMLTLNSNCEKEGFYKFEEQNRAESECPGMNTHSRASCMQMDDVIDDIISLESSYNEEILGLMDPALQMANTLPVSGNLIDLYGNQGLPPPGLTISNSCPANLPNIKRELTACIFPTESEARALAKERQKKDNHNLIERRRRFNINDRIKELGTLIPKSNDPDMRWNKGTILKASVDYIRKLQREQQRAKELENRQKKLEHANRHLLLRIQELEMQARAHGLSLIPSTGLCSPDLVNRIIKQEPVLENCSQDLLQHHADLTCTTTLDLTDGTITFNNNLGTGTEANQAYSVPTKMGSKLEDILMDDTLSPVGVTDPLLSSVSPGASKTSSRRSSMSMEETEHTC
For orientation: inhibition means the relative decrease from the control value, in per cent. For the molecule `Cc1cccc(-n2c(CN3C(=O)c4ccccc4C3=O)nc3ccccc3c2=O)c1`, the inhibition was 8.78%.
`Fc1ccc(N2CCN(Cc3ccccc3F)CC2)cc1`: the inhibition was 12.7%.
Turning to `O=[N+]([O-])c1ccccc1CN1CCN(Cc2cccc(F)c2)CC1`, the inhibition was 51.4% (active).
As for `Cc1ccccc1N1C(=O)NC(=O)/C(=C\c2cc(C)n(-c3ccccc3C(=O)O)c2C)C1=O`, the inhibition was 15.6%.
Take `O=[N+]([O-])c1ccc(N2CCc3ccccc3C2)c2ccncc12`: the inhibition was 5.66%.
For the molecule `CC(Cc1ccccc1)NC(=O)/C=C/c1ccco1` (stereo not given), the inhibition was 7.08%.
The same measure for `Clc1ccc(CN2CCN(Cc3ccc(Cl)cc3)CC2)cc1`: 31.9%; for `CC(Cc1cccc(C(F)(F)F)c1)N1CCOCC1` (stereo not given): 12.7%.
The same measure for `Cc1cnc2nc3c(cc2c1)CN(Cc1cccnc1)CC3`: -8.7%; for `CC1CCCC(C)N1C(=O)CN1C2CCC1CC(O)(c1ccccn1)C2` (stereo not given): 54.9% (active).
In the case of `O=C1NC(=S)N(Cc2ccco2)C(=O)/C1=C\c1ccc(-c2ccc([N+](=O)[O-])cc2)o1` it was 89.9% (active).
Turning to `CC(C)N1CCN(Cc2ccccc2)CC1`, the inhibition is 41%.
As for `CCOC(=O)C1C2NC(=S)NC1(C)Oc1cc(OC)ccc12` (stereo not given), the inhibition was 13.6%.
As to `O=[N+]([O-])c1ccc(CNCCc2c[nH]c3ccccc23)cc1`, the inhibition was 25.3%.
As for `CCN1CCN(Cc2ccc(C(=O)OC)cc2)CC1`, the inhibition was -13.2%.
On to `COC(NC(=O)c1ccco1)C(Cl)(Cl)Cl` (stereo not given), for which the inhibition was 17.3%.
As to `CSCCC(NC(=O)c1ccco1)C(=O)OCC(=O)Nc1ccc(C#N)c(Cl)c1` (stereo not given), the inhibition is 4.56%.
Take `COc1cc(CN2CCN(c3ccccc3)CC2)cc(OC)c1`: the inhibition was 5.15%.
The same measure for `CCN1CCc2nc3ccccc3c(C(=O)O)c2C1`: 61.5% (active); for `COc1cccc(CN2CCN(Cc3ccccc3OC)CC2)c1`: 7.82%.
For `c1cc2c(cc1NC1=NCCCS1)OCCO2`, the inhibition is 2.15%.
Consider `CCCC1=C(C(=O)OC)C2(C(=O)Nc3ccccc32)C(C(=O)OCC)=C(N)O1` (stereo not given), for which the inhibition is 12%.
`CCn1c(=O)n(CC2CS2)c2ccccc21` (stereo not given): the inhibition was -0.54%.
With `CN1CN/C(=N\[N+](=O)[O-])N(Cc2ccco2)C1`, the inhibition is -9.51%.
Regarding `C=CCN1C(=O)NC(=O)/C(=C/c2ccc3c(c2)OCO3)C1=O`, the inhibition is 11.9%.
In the case of `COc1ccc(NC(=O)CN(C)CC(=O)Nc2ccc(C#N)c(Cl)c2)cc1` it was 7.15%; in that of `C=CCN1C(=O)/C(=C\c2cccn2-c2cccc([N+](=O)[O-])c2)C(=O)NC1=S`, 44.6%.
With `CCCN1CCN(C(=O)Cc2nc(-c3ccc(OC)cc3)no2)CC1`, the inhibition was 1.81%.
With `COc1ccc(Cl)cc1C(=O)C1CCCN(Cc2ncc[nH]2)C1` (stereo not given), the inhibition was 7.6%.
On to `CCC(=O)c1ccc(N2CCN(C)CC2)c(F)c1`, for which the inhibition is -2.65%.
With `Cc1nc2ccccc2c(=O)n1-c1cccc(Cl)c1`, the inhibition is 22.4%.
For `CN1CCC(N(C)c2ncnc3scc(-c4ccc(Cl)cc4)c23)CC1`, the inhibition is 51.4% (active).
Turning to `N#CC1=C(N)Oc2c(c(=O)oc3ccccc23)C1c1ccc([N+](=O)[O-])s1` (stereo not given), the inhibition is 2.54%.
As to `O=C(CN1CCCC1)c1ccccc1Br`, the inhibition was -5.43%.
Regarding `COc1ccccc1N1C(=O)NC(=O)/C(=C\c2ccc(Cl)cc2Cl)C1=O`, the inhibition is -0.45%.
As to `COc1ccccc1CN1CCN(C(=O)Cc2ccccc2)CC1`, the inhibition was 57.1% (active).
Consider `CSc1ccccc1NC(=O)CN(C)CC(=O)Nc1ccc(C#N)c(Cl)c1`, for which the inhibition was 82.2% (active).
For the molecule `CCC(C)N1CCN(Cc2cccc(OC)c2)CC1` (stereo not given), the inhibition was 63.5% (active).
As for `CCc1nc2ccccc2c(=O)n1-c1ccccc1`, the inhibition is 10.7%.
As to `CCCCn1c(C)c(C(=O)OCC)c2cc(OC(=O)COc3ccccc3)c3ccccc3c21`, the inhibition is -5.32%.
Turning to `CCOC(=O)C1=C(c2ccccc2)OC(N)=C(C#N)C12C(=O)Nc1ccc(Br)cc12` (stereo not given), the inhibition is 2.49%.
In the case of `CCOC(=O)C1C2NC(=S)N(c3ccc(F)cc3)C1(C)Oc1c(OCC)cccc12` (stereo not given) it was 55.5% (active); in that of `O=C1CN=C(c2ccc(Br)cc2)c2cc(Br)ccc2N1`, -2.48%; in that of `CCOC(=O)C1=C(N)OC2=C(C(=O)CCC2)C12C(=O)Nc1ccc(Br)cc12` (stereo not given), -1.67%.
As to `O=[N+]([O-])c1ccc(O)c(CN2CCN(c3ccccc3)CC2)c1`, the inhibition is 9.43%.
Take `Fc1cccc(Cl)c1CNC1CN2CCC1CC2` (stereo not given): the inhibition is 2.47%.
With `CCOC(=O)C1C2NC(=S)N(CC)C1(C)Oc1ccc(Cl)cc12` (stereo not given), the inhibition was 65.6% (active).
In the case of `CC(C)(CNc1ccc([N+](=O)[O-])c2cccnc12)CNS(=O)(=O)c1ccc(Cl)cc1`, the inhibition is 0.37%.
Turning to `CS(=O)(=O)Nc1ccc(C#N)c(Cl)c1`, the inhibition is -2.59%.
In the case of `CCC(C)N1CCN(Cc2ccc(SC)cc2)CC1` (stereo not given), the inhibition was 65.1% (active).
In the case of `CC(c1ccccc1F)n1cc(C(=O)NC2CC2)nn1` (stereo not given) it was -9.15%; in that of `COc1ccc(CN2CCN(c3ccccc3F)CC2)c(OC)c1`, 14%.
As to `COc1ccc(CN2CCN(C(C)C)CC2)c(OC)c1OC`, the inhibition was 68.1% (active).
For the molecule `COc1cccc(-n2c(/C=C/c3cccnc3)nc3ccccc3c2=O)c1`, the inhibition was -8.02%.
On to `COc1ccc(CN2CCN(c3ccccc3F)CC2)c(O)c1`, for which the inhibition was 21.3%.
As to `COc1ccc(CN2CCN(CCO)CC2)c(OC)c1OC`, the inhibition was -8.5%.
In the case of `COc1cccc(CN2CCN(C(=O)COc3ccccc3)CC2)c1OC` it was 43.9%.
Turning to `OC(CNC1CN2CCC1CC2)COc1cccc2ccccc12` (stereo not given), the inhibition is 18.3%.
Turning to `CN1C(=O)C(=Cc2cn(CC(=O)NCc3ccco3)c3ccccc23)C(=O)N(C)C1=O`, the inhibition is 0.24%.
On to `COc1ccc(CNCCc2c[nH]c3ccccc23)cc1OC`, for which the inhibition was 13.6%.
Regarding `CC12CCC(=O)C=C1CC[C@@H]1[C@@H]2CCC2(C)[C@@H](O)CC[C@@H]12` (stereo not given in full), the inhibition is 3.34%.
In the case of `c1ccc(-c2ccnc3nc4ccccc4n23)cc1` it was 7.67%.
Turning to `Cc1ccc(CN2CCN(Cc3ccccc3[N+](=O)[O-])CC2)cc1`, the inhibition was 59.3% (active).
As for `c1cncc(CNCCc2c[nH]c3ccccc23)c1`, the inhibition is 84% (active).
Turning to `COc1ccccc1CCNCc1ccc(C)cc1`, the inhibition was 24.2%.
`CCOC(=O)C1C2NC(=S)N(c3ccc(Cl)cc3)C1(C)Oc1ccccc12` (stereo not given): the inhibition was 10.8%.
In the case of `COc1cccc(CN2CCN(Cc3ccccc3F)CC2)c1` it was 75.4% (active).
As to `Cc1cccc(OCC(=O)N2CCN(Cc3ccccc3)CC2)c1C`, the inhibition is 13%.
On to `COc1cc(CN2CCN(Cc3ccccc3)CC2)cc(I)c1O`, for which the inhibition was -2.51%.
For the molecule `FC1CC2C(Cl)C1NC2(C(F)(F)F)C(F)(F)F` (stereo not given), the inhibition was -5.25%.
In the case of `CCOC(=O)C1C2NC(=S)NC1(C)Oc1c(OCC)cccc12` (stereo not given), the inhibition is -1.57%.
The same measure for `N#Cc1ccc(NC(=O)COc2cc(F)ccc2[N+](=O)[O-])cc1Cl`: 10.7%; for `CC(C)CN(Cc1c(O)ccc2c(=O)c(-c3ccccc3)coc12)CC(C)C`: -5.09%; for `O=C(COc1ccccc1)N1CCN(Cc2cccc(Oc3ccccc3)c2)CC1`: 32.3%.
The same measure for `COc1ccc(CN2CCN(C(C)C)CC2)cc1`: 57% (active); for `Fc1ccccc1CN1CCN(Cc2ccccc2F)CC1`: 75.5% (active).
Turning to `CCOC(=O)C1C2NC(=S)N(c3ccc(CC)cc3)C1(C)Oc1c(OC)cccc12` (stereo not given), the inhibition was 39.5%.
Turning to `COc1ccc(CN2CCN(c3ccc(C(C)=O)cc3)CC2)cc1`, the inhibition was 18.3%.
As to `O=[N+]([O-])c1ccc(N2CCCCC2)c2cccnc12`, the inhibition is 27.4%.
Turning to `CCC(CC)N1CCN(Cc2ccc(F)cc2)CC1`, the inhibition was 70.5% (active).
The same measure for `CCN1CCN(Cc2ccc(F)cc2F)CC1`: 1.97%.
Consider `CCn1c(C(=O)O)c(CC(=O)N2CCN(Cc3ccccc3)CC2)c2ccccc21`, for which the inhibition is 3.77%.
In the case of `CC(C)CCn1c(=O)c(C(=O)Nc2nc3ccc(F)cc3s2)c(O)c2ccccc21` it was 9.2%.
As to `COc1ccc(CN2CCN(Cc3ccccc3)CC2)cc1C`, the inhibition was 50.8% (active).
In the case of `Cc1ccc(C(O)(C(=O)NNc2cc(Cl)ccc2Cl)c2ccc(C)cc2)cc1`, the inhibition was 8.08%.
With `CS(=O)(=O)c1ccc(CC(=O)N2CCN(C(c3ccccc3)c3ccccc3)CC2)cc1`, the inhibition is 7.6%.
For `COc1ccccc1CN1CCN(c2ccc(F)cc2)CC1`, the inhibition was 19.3%.
In the case of `Cc1cc(C=C2C(=O)NC(=S)NC2=O)c(C)n1-c1ccccc1C(F)(F)F`, the inhibition is 8.02%.
With `C=CCN1C(=O)NC(=O)/C(=C/c2ccc(O)c(OC)c2)C1=O`, the inhibition is -1.51%.
As to `Cn1ccnc1C1(O)CC2CCC(C1)N2CC(=O)N1CCc2ccccc2C1` (stereo not given), the inhibition is 9.08%.
Consider `Cc1nn(CC(=O)N2CCC3(CC2)OCCO3)c(=O)c2cccn12`, for which the inhibition was -10.4%.
Take `CCNC(=S)N1CC2CC(C1)c1cccc(=O)n1C2` (stereo not given): the inhibition was -9.28%.
In the case of `CCOC(=O)C1=C(N)Oc2cc(C)n(CC)c(=O)c2C12C(=O)N(CC(C)C)c1ccccc12` (stereo not given), the inhibition is 4.18%.
The same measure for `COc1cc(CN2CCN(C)CC2)ccc1O`: 41.2%; for `COc1ccccc1CN1CCN(Cc2ccc(Br)cc2)CC1`: 77.5% (active).
On to `CN(CC#CC1CC2CCC1C2)C1CCCCC1` (stereo not given), for which the inhibition was -0.53%.
Take `CN1CCN(Cc2ccc(F)cc2)CC1CCO` (stereo not given): the inhibition is -5.75%.
With `Cc1ccc(CN2CCN(C(=O)COc3cccc(C)c3)CC2)cc1`, the inhibition was 43.5%.
With `Cc1cc(C=O)c(C)n1Cc1ccco1`, the inhibition is 3.63%.
Consider `Cn1c(SCCOC(N)=O)nnc1-c1ccc([N+](=O)[O-])cc1`, for which the inhibition is 5.78%.
With `CCCC1(CCC)C(=O)NC(=Nc2ccc(OC)cc2)NC1=O`, the inhibition was -6.47%.
On to `O=C(CN1C2CCC1CC(O)(c1ccccn1)C2)N1c2ccccc2Sc2ccccc21` (stereo not given), for which the inhibition was 44.9%.
The same measure for `O=C1NC(=S)NC(=O)C1=Cc1ccc(OCc2ccccc2)c(C(=O)O)c1`: 18.7%.
Consider `Fc1ccc(CN2CCN(c3ccccc3)CC2)cc1F`, for which the inhibition was 40.2%.
Turning to `N#CC1=C(N)Oc2c(c(=O)oc3ccccc23)C1c1ccc(OC(F)(F)F)cc1` (stereo not given), the inhibition is 2.42%.
For `C(#CC1CC1)CN(C1CCCCC1)C1CCCCC1`, the inhibition was 83.7% (active).
In the case of `CC[C@@H](C)C(=O)O[C@H]1[C@H](O)[C@H]2[C@@H](CN3C[C@@H](C)CC[C@H]3[C@@]2(C)O)[C@@H]2C[C@]34O[C@]5(O)[C@@H](OC(=O)C(C)(O)C(C)O)CC[C@@]3(C)[C@@H]5[C@@H](OC(C)=O)[C@@H](OC(C)=O)[C@H]4[C@@]21O` (stereo not given in full), the inhibition was 23.5%.
For the molecule `Cc1cc(/C=C2/C(=O)NC(=O)N(Cc3ccco3)C2=O)c(C)n1-c1ccc(C(=O)O)cc1`, the inhibition was 80.4% (active).
Regarding `O=[N+]([O-])c1ccccc1C[N+]12CCC(CC1)C(O)C2` (stereo not given), the inhibition is 8.77%.
As for `CN1CCN(c2cc3[nH]c(=S)[nH]c3cc2F)CC1`, the inhibition was -8%.
For the molecule `COc1cc(NC(=O)CCc2nc(C3=CCN(C)CC3)no2)cc(OC)c1OC`, the inhibition was 51.6% (active).
The same measure for `Cc1ccccc1OCC(=O)N1CCN(CCNC(=O)c2ccc3c(c2)OCO3)CC1`: -3.05%.
With `COc1ccccc1N1CCN(Cc2cccc(O)c2)CC1`, the inhibition was 24.7%.
On to `CCN1CCN(Cc2ccc3ccccc3c2)CC1`, for which the inhibition is 3.25%.
`O=C1NC(=S)NC(=O)C1=Cc1ccc(-c2ccccc2)o1`: the inhibition is 31.6%.
